# According to PubChem BioAssay AID1645875 (National Center for Advancing Translational Sciences (NCATS), 2021):
# Records with an inconclusive call do not appear. Unmarked numbers belong to inactive results. Active and inactive are the calls of the source. Calls follow the shape of the dose curve; as a rule, active = well fitted inhibition curve with a large enough effect; inconclusive = small, poorly fitted or top-dose-only effect; inactive = no such curve, though single readings can be large or run the other way.
# Target: N-terminal Xaa-Pro-Lys N-methyltransferase 1 (Homo sapiens) (UniProt Q9BV86)
# Sequence (Q9BV86 whole entry, looked up): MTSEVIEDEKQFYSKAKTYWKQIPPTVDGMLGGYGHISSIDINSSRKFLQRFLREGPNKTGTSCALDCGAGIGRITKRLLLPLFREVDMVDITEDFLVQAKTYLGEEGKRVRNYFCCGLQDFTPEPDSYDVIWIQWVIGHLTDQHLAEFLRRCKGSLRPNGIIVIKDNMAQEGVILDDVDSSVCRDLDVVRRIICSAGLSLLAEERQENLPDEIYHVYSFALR
# Assay: Orthogonal qHTS for Inhibitors of N-terminal methyltransferase 1 (NTMT1): ThioGlo Assay
# Conditions: NTMT1 SAHH-coupled ThioGlo fluorescence, 30 min; series mostly up to 84.5 µM; activity, negative = inhibition: at the top concentration
# Text: Assay Submitter (PI): Rong Huang Ph.D. Purdue University, West Lafayette, IN 47907 The N-terminal methytransferase 1 is the first methyltransferase that methylates protein alpha-N-amines and plays an important role in regulating cell mitosis, chromatin interactions and DNA repair. It is observed to be over-expressed in various cancer patient tissues like malignant melanoma and colorectal cancer tissues. Knockdown of NTMT1 in cancer cells causes cell mitotic defects and enhances sensitivity to DNA damaging chemotherapeutics. […] These critical cellular processes in which NTMT1 is implicated, coupled with emerging links to cellular dysfunction, strengthen the inference that NTMT1 is a compelling novel anticancer target. Progress have been made in understanding the molecular properties of NTMT1 and the biological consequences of protein alpha-N-terminal methylation, but there are no specific small molecule probes available for NTMT1 to fully characterize its MTase activity. To address this unmet need, a panel of assay is created and established to enable quantitative high-throughput screening (qHTS) for novel, potent, and selective small molecule NTMT1 inhibitors. Two orthogonal qHTS that use different reagents (ThioGlo vs. MTaseGlo) are developed for primary robotic screening against the NCATS chemical library of more than 400,000 small molecules. Identified inhibitors are reacquired, validated, and further characterized. […] Early Translation Branch (ETB) National Center for Advancing Translational Sciences (NCATS) National Institute of Health (NIH)
# Materials: NTMT1 enzyme, substrate SPKRIA, control peptide RCC1-6 is provided by the Huang laboratory. MTaseGlo Assay: PROTOCOL TABLE; SEQUENCE No. (e.g., 1, 2, 3, etc.); […] (e.g., Cells, Incubation, Reagent, etc.); VALUE; DESCRIPTION 1; Enzyme; 3 uL; Dispense enzyme mixture (final concentrations of 125 nM NTMT1) into Greiner 1536-well black / solid bottom assay plate (Greiner Bio One, Monroe, NC). 2; Compounds; 23 nL; Compounds (at various concentration) and 1uM final concentration of RCC1-6 (SPKRIA) control were transferred via a Kalypsys Pin Tool (Wako USA) equipped with a 1536-slotted pin array (Wako Automation, Richmond, VA). 3; Incubation; 1 min; Incubate at room temperature. 4; Substrate; 1 uL; Dispense 1 uL of substrate solution (100uM SAM, 10uM SAHH, 15uM ThioGlo3 final concentration) was added to the wells bringing the final assay volume to 4uL. The assay plate was covered with metal lids. 5; Detection; Fluorescence; Initial fluorescence readout (background signal) was detected using the ViewLux microplate imager with an excitation filter of 340 nm and 450 nm emission filter. 6; Incubation; 30 min; Assay plates were incubation at room temperature in the dark. 7; Detection; Fluorescence; Final fluorescence readout was detected using the ViewLux microplate imager with an excitation filter of 340 nm and 450 nm emission filter. The data was normalized to the background fluorescence.
SMILES,Potency,"activity, negative = inhibition [%]"
NC(=O)CI,6890 nM (active),–
C[N+]1(C)C2CCC1CC(OC(=O)c1c[nH]c3ccccc13)C2 (stereo unspecified),1940 nM (active),–
CN[C@@H]1C[C@@H](c2ccc(Cl)c(Cl)c2)c2ccccc21,–,33.8
NC1CCc2cc(O)c(O)cc2C1 (stereo unspecified),10900 nM (active),–
C[N+]1(C)CCN(c2ccccc2)CC1,2740 nM (active),–
C[N+](C)(C)CC#CCN1CCCC1=O,1540 nM (active),–
